Laboratory results taken from PubChem BioAssay AID493052 (Broad Institute, 2011).
Results with a measured potency or affinity are listed apart. Calls of active or inactive are those of the source.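 The calls were made as follows: active = viability falls with dose and fitted half-maximal concentration is at most ten times the top valid dose; inconclusive = flat partial loss of 30 to 70 percent, or poor fit; inactive = flat within 30 percent, too weak, or rising signal.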

Assay: BJeHLT cell viability loss – BJeHLT cells, dry powder, counter-screen for Ras selective lethality project, dose response (AID 493052)
Settings: BJeHLT fibroblasts viability, Alamar Blue fluorescence, 48 h; series mostly up to 45 µM

Structure (SMILES) | outcome
CCC(=O)N(c1ccc(OC)c(Cl)c1)C(C(=O)NCCc1ccccc1)c1cccs1 (stereo not given) | inactive
O=C(c1[nH]ncc1[N+](=O)[O-])N1CCN(C(c2ccccc2)c2ccccc2)CC1 | inactive
COc1ccc(N(C(=O)CSc2ncccn2)C(C(=O)NCCc2ccccc2)c2cccs2)cc1Cl (stereo not given) | inactive
COc1ccc(N(C(=O)CO)C(C(=O)NCCc2ccccc2)c2cccs2)cc1Cl (stereo not given) | inactive
COCC(=O)N(c1ccc(OC)c(Cl)c1)C(C(=O)NCCc1ccccc1)c1cccs1 (stereo not given) | inactive
